HCMV inh = human cytomegalovirus inhibition. 410,000 tested, 4.5% active. activity change, negative = inhibition, % at 57.5 µM. HFF cells, HCMV-luciferase reporter, 72 h; active compounds read low. AID 1259415; in the data active means activity change below about -60%; inconclusive means no clear call, values can overlap the other calls; inactive means above about -39%; further: on the % scale 0 is the no-effect control and ±100 the full control effect
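Screen run at 2 compound doses on HFFs infected with reporter HCMV, MOI 1 PFU/cell. Luciferase activity from cell lysates at 72 h post infection gave inhibition relative to buffer-only and Salinomycin wells.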
MARV entry inh = blocks Marburg virus binding to or entry into cells | 300,000 tested, 1.8% active | Potency, µM (doses to about 37.8 µM), for inactives: at the highest dose activity change, negative = inhibition, hits mostly inhibitors | Marburg virus pseudotyped entry inhibition, cell reporter | AID 540276; calls by dose curve; tested in HEK293 cells; further: potency means the concentration at half of the fitted maximal effect; on the % scale 0 is the no-effect control and ±100 the full control effect
FMDV inh = blocks foot and mouth disease virus. FMDV antiviral cell-based qHTS. Potency, µM (titrated, usually from 57.9 µM), for the others: at the top dose activity change, negative = inhibition, most hits filed as inhibitors. 410,000 tested, 1.2% active; calls by dose curve; tested in HEK293T cells; further: read-out not given here; potency means the concentration at half of the fitted maximal effect; on the % scale 0 is the no-effect control and ±100 the full control effect; nearly all actives have a fitted effect of over 45% in size
SARS PLP yeast = inhibitors of SARS-CoV papain-like protease in yeast | S. cerevisiae expressing SARS-CoV PLpro, growth rescue | Potency, µM (doses to about 32.9 µM), for inactives: at the top dose activity, positive = growth rescue, usual class: activators | 330,000 tested, 0.19% active | AID 485353; calls by dose curve; further: potency means the concentration at half of the fitted maximal effect; 0% is about no effect; nearly all actives have a fitted effect of over 55% in size
HCV inhibitor = blocks hepatitis C virus; Huh7.5.1 HCVcc-Cre infection, luciferase reporter, 44 h; Potency, µM (doses to about 41.8 µM), for inactives: at the highest dose activity change, negative = inhibition, usual class: inhibitors; 340,000 tested, 3.4% active; active means well fitted inhibition curve with a large enough effect; inconclusive means small, poorly fitted or top-dose-only effect, or another doubt; inactive means no such curve, though single readings can be large or run the other way; further: potency means the concentration at half of the fitted maximal effect; on the % scale 0 is the no-effect control and ±100 the full control effect
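1,000 cells/well; 4 h culture; + compound; + HCVcc-Cre (~0.5 moi); 44 h; luciferase substrate, RT 15 min; read 15 sec.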
LASV entry inh = inhibitors of Lassa virus binding or cell entry; Lassa virus pseudotype entry inhibition, cell reporter; AID 540256; 300,000 tested, 1.2% active; Potency, µM (titrated, usually from 37.9 µM), without a hit: top-dose activity change, negative = inhibition, most hits filed as inhibitors; calls by dose curve; tested in HEK293 cells; further: potency means the concentration at half of the fitted maximal effect; on the % scale 0 is the no-effect control and ±100 the full control effect; nearly all actives have a fitted effect of over 50% in size
Numbers without * were called inactive; ? = inconclusive; . = no result given; [ ] = another dose, or the depositor's remark. Only some compounds are listed: those with a hit (about 8% of all), similar ones and a draw of the others.

SMILES	HCMV inh	MARV entry inh	FMDV inh	SARS PLP yeast	HCV inhibitor	LASV entry inh
Cc1nc2ccccc2nc1OCC(=O)Nc1ccc2ccccc2c1	39.6	-6.7%	-11.1%	4.5%	?	3.1%
CC(C)(C)c1cc(-c2csc(Nc3ccccc3)[n+]2Cc2ccc(C(=O)O)cc2)cc(C(C)(C)C)c1O	.	11.2µM*	31.6µM*	-3.6%	12.8%	-19.6%
CC(Nc1ccc(S(=O)(=O)N2CCN(C)CC2)cc1[N+](=O)[O-])c1ccccc1 (stereo not given)	-9.5	?	-10.7%	?	?	?
O=S1(=O)c2ccc(Br)cc2-n2nncc2CN1Cc1ccc(C(F)(F)F)cc1	.	.	.	.	.	8.4%[46.1 µM]
Cc1cc(C)n(-c2nc3ccccc3nc2N2CCC(C)CC2)n1	-6.5	9.5%	-19.5%	-42.7%	-4.4%	18.6%
COc1ccccc1-c1ccnc(-n2ncc(C(=O)N[C@H]3CCCCNC3=O)c2C2CC2)n1	.	.	39.9%	.	.	.
CC(C)CN(Cc1cc(=O)oc2cc(-c3ccccc3)c(O)cc12)CC(C)C	-33.2	.	-13.5%	-2.4%	14.1µM*	.
Cc1cccc(C)c1-n1nnnc1C(CCc1ccccc1)N1CCC(n2c(=O)[nH]c3ccccc32)CC1 (stereo not given)	-93.9*	.	10µM*	.	.	.
COc1ccccc1C1CN(Cc2c(C)nn(C)c2Cl)Cc2ccccc2O1 (stereo not given)	.	.	-8.9%	.	.	.
O=C1c2ccccc2C(=O)C1c1ccnc2ccccc12	-17.1	7.3µM*	-55.4%	-18.5%	-9.3%	?
CCNc1nc2c(c(=O)n(C)c(=O)n2C)n1CC(O)COc1ccccc1 (stereo not given)	-7.4	21.8%[46.1 µM]	22.4µM*	.	.	7.7%[46.1 µM]
CC/C(=N\NC(=S)Nc1cc(C)ccc1C)c1ccc(OC(F)F)cc1	-26.3	-4.1%	-6.9%	?	12.6µM*	?
COc1ccc(-c2onc(C)c2C)cc1S(=O)(=O)N1c2ccccc2CC1C (stereo not given)	42.1	.	-20.6%	.	.	?
CN(Cc1ccccc1)C(=O)C1CCC(CNS(=O)(=O)c2cccc3cccnc23)CC1 (stereo not given)	-61.9*	.	-26.2%	0.2%	?	.
CN(C)C(=O)Oc1ccc(Br)c2ccccc12	-1.6	-14.3%[46.1 µM]	-0.1%	-0.4%	-20.8%	0.2%[46.1 µM]
COC(=O)c1c(NC(NC(=O)C(C)C)C(Cl)(Cl)Cl)sc2c1CCC2 (stereo not given)	?	?	-28.5%	-24.3%	?	?
Nc1ncnc2c1ncn2[C@@H]1O[C@H](CNCc2ccc(-c3cc(C(F)(F)F)ccc3Cl)o2)[C@@H](O)[C@H]1O	-17.8	.	-25.6%	7.3%	35.5µM*	.
COc1ccc(N2CCN(C(=O)c3sc4nc5n(c(=O)c4c3C)CCC5)CC2)cc1	-19.4	.	-23.6%	.	.	19.4%[46.1 µM]
O=C1C(c2ccnc3ccccc23)=C(O)c2ccccc21	-27.0	?	-81.8%	-32.5%	-17.6%	2.82µM*
O=C(C1CCC(CNS(=O)(=O)c2cccc3cccnc23)CC1)N1CCc2ccccc21 (stereo not given)	-61.0*	.	?	-6.5%	?	.
O=C1c2ccccc2C(=O)C1c1nccc2ccccc12	18.0	2.51µM*	-69.1%	-3.1%	-3.8%	?
Cc1ccccc1NC(=S)NC(=O)c1cncc(Br)c1	-10.7	?	-11.4%	11.2%	-5.2%	?
CCC(=O)N1CCc2cc(Br)cc(S(=O)(=O)N3CCCC(C(=O)NCc4ccccc4)C3)c21 (stereo not given)	-19.0	5.6%[46.1 µM]	0.0%	.	.	-7.8%[46.1 µM]
Cc1ccc(Cl)cc1N(C)C(=O)c1cc2c(Cl)nc3ccccc3c2s1	13.0	1.6%[46.1 µM]	-3.3%	.	.	?
O=S(=O)(c1ccc(Cl)cc1)c1nc(-c2cccs2)oc1SCc1ccccc1F	-22.0	-3.2%[46.1 µM]	21.7%	.	.	11.4%[46.1 µM]
SMILES	HCMV inh	MARV entry inh	FMDV inh	SARS PLP yeast	HCV inhibitor	LASV entry inh
O=C(NC(=S)Nc1cccnc1)c1cccc(Br)c1	-27.4	?	0.0%	-8.2%	-5.7%	1.4%[46.1 µM]
Cc1ccc(C)c2c1[nH]c1ccc([N+](=O)[O-])cc12	-30.0	-16.5%	-12.2%	-24.6%	10µM*	?
O=c1cc(/C=C/c2cccs2)[nH]c2ccccc12	-85.1*	4.11µM*	?	-3.1%	?	6.51µM*
CCn1c(SCC(=O)Nc2ccccc2N2CCCCC2)nc2c1c(=O)n(C)c(=O)n2C	-68.7*	?	?	?	?	4.7%
COc1ccc(-c2cc(=O)c3ccccc3[nH]2)cc1	17.1	-7.7%	21.6%	-11.0%	4.5%[8.37 µM]	6.2%
O=C(NCCC1=CCCCC1)C1CCN(S(=O)(=O)c2cccc(C(F)(F)F)c2)CC1	32.7	.	?	-1.0%	11.2µM*	.
COc1ccc(CCNC(=O)c2cc3c(=O)[nH]c4ccc(C)cc4c3s2)cc1OC	-5.7	0.1%[46.1 µM]	-17.1%	.	.	-29.4%[46.1 µM]
O=[N+]([O-])c1ccc(-c2nc(=S)c3c(o2)CCCC3)cc1	-101.5*	?	-26.0%	-23.3%	19.5%	14.8%
CNC(=S)N/N=C(\C)c1ccc(N2CCOCC2)cc1	-99.3*	.	37.1%	15.9%	-15.3%	.
CC1=C(C(=O)Nc2c(C)cc(C)cc2C)C2(CCN(C(C)C)CC2)OC1=O	9.5	.	-17.8%	.	.	23.2%[46.1 µM]
Cc1ccccc1CN1CCN2C(C(=O)NCC3CCOCC3)=COC2=NC1=O	-0.3	.	.	.	.	.
COc1ccc(CN(CCC(c2ccc3c(c2)OCO3)c2ccccc2OC)C(C)=O)cc1 (stereo not given)	-10.0	.	?	.	.	?
O=C(NCc1cccnc1)c1nc(-c2ccc(C(F)(F)F)cc2)no1	-60.5*	?	-27.0%	0.9%	?	-9.4%
CC(=O)N(CCC(Cc1ccccc1)c1ccco1)Cc1ccco1 (stereo not given)	24.6	.	?	2.9%	11.2µM*	.
COc1ccc(-c2nnc(Nc3nc4c(OC)cccc4s3)o2)c(OC)c1	.	?	.	4.8%	6.31µM*	?
CCCCN(CCCNC(=O)c1ccc2c(c1)NC(=O)CN2C)c1ccccc1	-98.3*	.	22.4µM*	.	.	.
CNC(=O)CSc1nc2c(c(=O)n(C)c(=O)n2C)n1Cc1ccc(C)cc1	63.2	0.8%	.	10.8%	0.631µM*	-14.5%
COC(=O)N[C@H](CC(C)=O)c1ccc2c(c1)OCO2	.	-17.1%[14.2 µM]	.	.	.	.
CC(C)c1ccc(N2C(=O)NC(=O)/C(=C\C=C\c3ccco3)C2=O)cc1	-95.3*	?	?	2.6%	?	?
CCOc1ccc(S(N)(=O)=O)cc1-c1nc2c(C(C)(C)C)nn(C)c2c(=O)[nH]1	-32.8	-1.6%[46.1 µM]	25.4%	0.7%	?	-23.0%
Cc1cc2oc(=O)cc(CN3CCN(Cc4ccccc4)CC3)c2cc1O	-8.8	.	-18.5%	1.6%	11.2µM*	.
CC(=O)N1CC2=C(CCCC2)C(C)CC12CCCCC2 (stereo not given)	.	-17.6%	.	.	.	.
O=C(CN1CCN(S(=O)(=O)c2ccc(Br)cc2)CC1)N/N=C/c1cc([N+](=O)[O-])ccc1Cl	-15.2	?	-17.2%	2.9%	-6.0%	0.8%
Cc1cc2oc(=O)cc(CN3CCN(C/C=C/c4ccccc4)CC3)c2cc1O	-20.4	0.9%	.	-2.3%	.	.

Assay outcomes: PubChem, National Center for Advancing Translational Sciences (NCATS)
